# From PubChem BioAssay (EPA / NIEHS)
# The source made the active and inactive calls. The calls were made as follows: active = hit-call score of the fitted dose curve at least 0.9, where 1 is the maximum; inactive = score below 0.9.
# How the values were obtained:
# Conditions in all cases: primary human lung fibroblasts
# [1] = read-out: Plasminogen activator inhibitor-1 (PAI1), SERPINE1 (gene 5054); assay: BSK_MyoF_PAI1: BioMAP Diversity Plus: MyoF Assay for Plasminogen activator inhibitor-1 (PAI1) Biomarker Activity (AID 2284256);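 as to outcome: PAI-1 protein level measured by ELISA in fibroblast cultures; PAI-1 read 24 h after compound addition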
# Procedure, shortened: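 Human lung fibroblasts (MyoF system) were exposed to test chemicals for 24 h, then PAI-1 was quantified by ELISA. Activity was fitted in the positive (signal-gain) direction relative to DMSO vehicle as baseline.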
# [2] = read-out: Interleukin-8 (IL8), CXCL8 (gene 3576); assay: BSK_MyoF_IL8: BioMAP Diversity Plus: MyoF Assay for Interleukin-8 (IL8) Biomarker Activity (AID 2284261)
# Procedure, shortened: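 IL-8 quantified by ELISA after 24 h compound exposure of primary human lung fibroblasts. SRB staining of parallel cultures flagged cytotoxicity; DMSO served as baseline.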
# Decorin, DCN (gene 1634) = assay: BSK_MyoF_Decorin: BioMAP Diversity Plus: MyoF Assay for Decorin Biomarker Activity (AID 2284265)
# Procedure, shortened: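 Decorin protein was quantified by ELISA 24 h after chemical addition to primary human lung fibroblasts and analysed as increase over DMSO. Cytotoxicity was tracked in parallel cultures by SRB total-protein staining read at 560 nm.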
# [3] = BSK_MyoF_SRB: Viability Assessment in the BioMAP Diversity Plus: MyoF Assay (AID 2284267);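 also: total protein by SRB absorbance in parallel cultures as cytotoxicity measure; cells assessed 24 h after compound addition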
# Procedure, shortened: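 Human lung fibroblasts dosed with chemical and assessed 24 h later for overt cytotoxicity in parallel cultures. Total protein quantified by sulforhodamine B staining (0.1% SRB after 10% TCA fixation), read at 560 nm, analysed in positive direction versus DMSO baseline.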
# [4] = read-out: Matrix Metallopeptidase 1 (MMP1), MMP1 (gene 4312); assay: BSK_MyoF_MMP1: BioMAP Diversity Plus: MyoF Assay for Matrix Metallopeptidase 1 (MMP1) Biomarker Activity (AID 2284268)
# Procedure, shortened: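 Human lung fibroblasts (MyoF system) exposed to chemical for 24 h in 96-well format; MMP1 biomarker quantified by ELISA, with activity fitted in the positive direction relative to DMSO baseline.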
# [5] = read-out: TIMP metallopeptidase inhibitor 1 (TIMP1), TIMP1 (gene 7076); assay: BSK_MyoF_TIMP1: BioMAP Diversity Plus: MyoF Assay for TIMP metallopeptidase inhibitor 1 (TIMP1) Biomarker Activity (AID 2284269)
# Procedure, shortened: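 Primary human lung fibroblasts, MyoF multiplex system; chemical exposure 24 h; TIMP-1 by ELISA; positive fitting direction vs DMSO control.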
SMILES,outcome [1],outcome [2],"outcome (Decorin, DCN (gene 1634))",outcome [3],outcome [4],outcome [5],AC50 [1],AC50 [2],AC50 [3],AC50 [5],"AC50 (Decorin, DCN (gene 1634))",AC50 [4]
c1ccc2cc(Nc3ccc(Nc4ccc5ccccc5c4)cc3)ccc2c1,inactive,inactive,inactive,inactive,inactive,inactive,,,,,,
C[C@@H]1CCN(C(=O)[C@H](CCCN=C(N)N)NS(=O)(=O)c2cccc3c2NC[C@H](C)C3)[C@@H](C(=O)O)C1,inactive,inactive,inactive,inactive,inactive,inactive,,,,,,
CC(C)(C)CC(C)(C)c1ccc(OCCOCC[N+](C)(C)Cc2ccccc2)cc1,,,inactive,,inactive,,5 µM (active),5 µM (active),7.98 µM (active),5 µM (active),,
C1=CC2C3C=CC(C3)C2C1 (stereo not drawn),inactive,inactive,inactive,inactive,inactive,inactive,,,,,,
CC(C=O)Cc1ccc(C(C)(C)C)cc1 (stereo not drawn),inactive,inactive,inactive,inactive,inactive,inactive,,,,,,
CSCCC=O,inactive,inactive,inactive,inactive,inactive,inactive,,,,,,
CCC(C)c1cc([N+](=O)[O-])cc([N+](=O)[O-])c1OC(=O)OC(C)C (stereo not drawn),,,,,,,11.7 µM (active),35.8 µM (active),13.4 µM (active),13.6 µM (active),24.4 µM (active),20 µM (active)
CC(C)(N=C=O)c1cccc(C(C)(C)N=C=O)c1,inactive,inactive,inactive,inactive,inactive,inactive,,,,,,
c1ccc(Oc2ccccc2)cc1,inactive,inactive,inactive,inactive,inactive,inactive,,,,,,
IC(I)I,inactive,inactive,inactive,inactive,inactive,inactive,,,,,,
COc1cc(Cl)c(OC)cc1N,inactive,inactive,inactive,inactive,inactive,inactive,,,,,,
COc1ccc(CCN2CCC(Nc3nc4ccccc4n3Cc3ccc(F)cc3)CC2)cc1,inactive,,inactive,,,inactive,,7.38 µM (active),7.48 µM (active),,,3.79 µM (active)
O=C1c2ccccc2C(=O)c2c(O)ccc(O)c21,inactive,inactive,inactive,inactive,,inactive,,,,,,3.25 µM (active)
Cc1cc(CCC(=O)OCCOCCOCCOC(=O)CCc2cc(C)c(O)c(C(C)(C)C)c2)cc(C(C)(C)C)c1O,inactive,inactive,inactive,inactive,inactive,inactive,,,,,,
CCCCOC(=O)CCCCCCCC(=O)OCCCC,inactive,inactive,inactive,inactive,inactive,inactive,,,,,,
CC1(C)C2=CCCC(C)(C)[C@]23CC[C@H]1C3,,inactive,inactive,,,inactive,35.3 µM (active),,30.9 µM (active),,,31.2 µM (active)
Oc1c(Cl)cc(Cl)c(Cl)c1Cc1c(O)c(Cl)cc(Cl)c1Cl,,,inactive,,,,0.83 µM (active),13 µM (active),5.13 µM (active),1.07 µM (active),,0.198 µM (active)
CC(=O)c1c(C)c([N+](=O)[O-])c(C(C)(C)C)c([N+](=O)[O-])c1C,inactive,inactive,inactive,inactive,inactive,inactive,,,,,,
CC(=O)C1(C)CC2=C(CCCC2(C)C)CC1C (stereo not drawn),,inactive,inactive,,,,11.2 µM (active),,14.6 µM (active),20 µM (active),,4.66 µM (active)
Clc1cc(Cl)c(-c2c(Cl)c(Cl)cc(Cl)c2Cl)cc1Cl,,,inactive,,,inactive,4.46 µM (active),7.14 µM (active),11.6 µM (active),,,2.61 µM (active)
CN(C)C(=S)SC(=S)N(C)C,,inactive,inactive,inactive,,inactive,3.95 µM (active),,,,,29.4 µM (active)
CCN(CC)C(=O)N(CC)CC,inactive,inactive,inactive,inactive,inactive,inactive,,,,,,
CCCCCCCCCCCCCCCC(=O)OC/C=C(C)/C=C/C=C(C)/C=C/C1=C(C)CCCC1(C)C,inactive,inactive,inactive,inactive,inactive,inactive,,,,,,
